# Hits are enriched below; roughly 4.1% of the tested compounds scored in any of these assays.
# MazF activator – activators of E. coli MazEF toxin-antitoxin RNase, primary screen, biochemical, fluorescence, uHTS; FAM/BHQ RNA-DNA oligo cleavage fluorescence, 5 h; 350,000 compounds, 0.32% hits; activation, % at 20 µM; in the data active = activation above about 50%
# Anthrax LF prot – Bacillus anthracis LF protease inhibitors, primary screen, biochemical, multiplex microsphere, MLPCN library; Lethal factor (Bacillus anthracis), P15917; multiplex microsphere protease cleavage assay; 360,000 compounds, 0.12% hits; inhibition, % at 10 µM; note: plate controls were buffer without enzyme for full effect and enzyme alone for no effect
# Autofluor counter – counter-screen for toxin protease inhibitors: compound fluorescence. compound autofluorescence counterscreen, microsphere flow cytometry; stronger effect = higher value. fluorescence intensity (no concentration beside the values). 360,000 compounds, 3.1% hits. AID 624483; in the data active = fluorescence intensity above about 16000; inconclusive = no clear call, values can overlap the other calls
# VHR inh abs – VHR1 phosphatase inhibitors, primary screen, biochemical, absorbance, uHTS; Dual specificity protein phosphatase 3 (Homo sapiens), P51452; recombinant VHR phosphatase, pNPP absorbance; inhibition, % at 13.3 µM; 290,000 compounds, 0.52% hits; in the data active = inhibition above about 50%
# BoNT-A LC inh2 – BoNT/A light chain protease inhibitors, primary screen, biochemical, flow cytometry, MLPCN library | 360,000 compounds, 0.17% hits | multiplex microsphere protease substrate cleavage | AID 588499, 2011 | Botulinum neurotoxin type A light chain protease (Clostridium botulinum A str. ATCC 3502) | inhibition, % at 10 µM; note: plate controls were buffer without enzyme for full effect and enzyme alone for no effect
# BoNT-F LC inh – BoNT/F light chain protease inhibitors, primary screen, biochemical, flow cytometry, MLPCN library; inhibition, % at 10 µM; Multiplex microsphere protease cleavage assay; 360,000 compounds, 0.22% hits; Botulinum neurotoxin type F light chain protease (Clostridium botulinum); in the data active = inhibition above about 35%, passing the limit was not always enough; inconclusive = no clear call, values can overlap the other calls; note: plate controls were buffer without enzyme for full effect and enzyme alone for no effect
# The depositor's hits bear a star; ? = inconclusive; nt = no result shown. Cut-off read from the data, not from the text of the source, unless noted: active = inhibition above about 30%; inconclusive = no clear call, values can overlap the other calls; inactive = below that.
SMILES,MazF activator,Anthrax LF prot,Autofluor counter,VHR inh abs,BoNT-A LC inh2,BoNT-F LC inh
Cc1ccc(S(=O)(=O)N2CCC(C(=O)OCC(=O)N3CCCCC3C)CC2)cc1C (configuration not stated),3,-6,6391,nt,-1,4
COc1cccc(CN2CCN(Cc3cccc(F)c3)CC2)c1,-18,3,3451,16,-2,24
O=C(NC12CC3CC(CC(C3)C1)C2)c1cncc(Br)c1,7,8,3041,16,-1,-5
CC1CC(C)(C)NC(=S)N1CC(=O)NCc1ccc(Cl)cc1 (configuration not stated),1,0,2781,-4,4,47*
O=c1cc(-c2ccc(O)c(O)c2)oc2c1ccc1ccccc12,119*,-5,8343,nt,2,-11
Cc1cc(/C=C2\C(=O)NC(=O)N(c3ccc(Br)cc3)C2=O)c(C)n1C,87*,-1,2729,-2,0,-4
NC(=O)NC(c1ccccc1)c1ccccc1F (configuration not stated),0,-2,23015*,9,0,-3
CCN(c1ccccc1)S(=O)(=O)c1cccc(C(=O)NCC(c2cccs2)N2CCOCC2)c1 (configuration not stated),-5,-4,4284,nt,1,6
O=C(Nc1ccc2c(c1)OCCO2)C1CCN(S(=O)(=O)c2cccs2)CC1,-1,2,23275*,20,?,-3
N#CC(=Nc1cccc(F)c1)C1=C(O)c2ccccc2C1=O,nt,-14,5879,nt,-1,-12
O=C1OCC/C1=C\c1ccc2c(c1)OCO2,10,-2,3997,52*,-3,-12
CC(=O)NC1C(c2nc3ccccc3s2)=C(c2ccccc2)C(=O)N1c1ccc(C)cc1 (configuration not stated),11,-10,4253,23,0,-8
O=C(O)c1c2c(nc3ccc(F)cc13)CCC2,2,0,20799*,4,6,6
O=C(CNC(=O)c1ccc(S(=O)(=O)N2CCCC2)cc1)N/N=C/c1ccc(Cl)cc1Cl,74*,-2,7634,6,0,0
CC1(C(=O)NS(=O)(=O)c2cccc(C#N)c2)CCN1C(=O)CC1CCCC1 (configuration not stated),nt,-3,2832,nt,-1,-4
Cc1ccc(C(=O)N2CCN(S(=O)(=O)c3sc(C(=O)O)c(C)c3C(=O)O)CC2)s1,-1,-4,3856,nt,0,0
Clc1ccc2nc(SCc3nnc(-c4ccccc4)o3)[nH]c2c1,2,1,23021*,4,?,-4
CCCn1c(NC(=O)c2cccc(S(=O)(=O)N3CCCC3)c2)nc2ccccc21,7,-3,16663*,19,-1,-5
CCCc1cc(CN(C)C(=O)CC2C(=O)NCCN2Cc2ccccc2C)[nH]n1 (configuration not stated),-5,1,5428,-11,1,0
CC1=CC(c2ccccc2)n2nc(NS(=O)(=O)c3ccc(C)cc3)nc2N1 (configuration not stated),4,-1,9844,19,0,6
N#CCCSc1ncnc2c1oc1ccccc12,5,-2,18891*,-12,2,-1
NC(=O)c1cnn2c(C(F)(F)F)cc(-c3ccc(F)cc3)nc12,7,-1,22634*,-4,-2,-2
Cc1c(NC(=O)c2ccccc2N)cccc1C(=O)O,8,-4,20340*,24,0,2
CCCCN(C)c1c(C)nc2ccc(C(=O)N(CC)CCN(C)C)cn12,nt,3,4070,nt,0,-1
Cc1cc(C)cc(OCC(=O)NNC(=S)NC(=O)C2CC2)c1,3,0,5913,7,-1,-9
COc1cccc(-n2nc(C(=O)N3CC(C)CC(C)C3)c3ccccc3c2=O)c1 (configuration not stated),-3,-8,20358*,17,6,8
Cn1cc(C=C(C#N)C#N)c2ccccc21,154*,3,4237,0,0,-3
c1ccc(N(c2ccccc2)c2nc(-n3ccnc3)nc(-n3ccnc3)n2)cc1,8,-3,2985,21,-1,-3
